Source: the supplement of paper PMC13380429

The compounds below were run on Vero E6 infected with SARS-CoV-2 (assay: inhibition of SARS-CoV-2 cytopathic effect; higher = more antiviral protection, active = above 15). Settings: 8.33 nM; 48 h.

Row | Compound | inhibition of SARS-CoV-2 cytopathic effect
1 | O=C(NO)c1ccc(O)c(O)c1 [didox] | 0.68% (inactive)
2 | Cc1ccc2c(c1)=C(c1ccccc1)C(C1=NN(C(=O)CCC(=O)O)C(c3ccc(Br)cc3)C1)C(=O)N=2 (stereo unspecified) | -0.1% (inactive)
3 | CC(C)[C@@H]1CC[C@@H](C)C[C@H]1O [levomenthol] | -1.68% (inactive)
4 | COc1ccc(C(=O)c2ccccc2O)c(O)c1 [dioxybenzone] | -0.38% (inactive)
5 | c1ccc2c(c1)OC[C@H](CNCCCOc1ccc3c(c1)OCO3)O2 [osemozotan] | 1.12% (inactive)
6 | CC(C)C[C@H](NC(=O)[C@@H](Cc1c[nH]c2ccccc12)NC(=O)[C@H](Cc1ccc(O)cc1)NC(=O)[C@H](CO)NC(=O)[C@H](Cc1c[nH]c2ccccc12)NC(=O)[C@H](Cc1c[nH]cn1)NC(=O)[C@@H]1CCC(=O)N1)C(=O)N[C@@H](CCCNC(=N)N)C(=O)N1CCC[C@H]1C(=O)NCC(N)=O [triptorelin] | 2.79% (inactive)
7 | Cc1cc(N2CCCCC2)nc2ccccc12 | 3.15% (inactive)
8 | Oc1cc(O)cc(O)c1 [phloroglucin] | 1.38% (inactive)
9 | CC(=O)NS(=O)(=O)c1ccc(NC(=O)c2ccccc2C(=O)O)cc1 [phthalylsulfacetamide] | -1.43% (inactive)
10 | C[C@]1(COc2ccc(N3CCC(Oc4ccc(OC(F)(F)F)cc4)CC3)cc2)Cn2cc([N+](=O)[O-])nc2O1 [delamanid] | 0.01% (inactive)
11 | Cc1ccc(/C=N/NC(=O)c2ccccc2Oc2ccccc2)o1 | -0.44% (inactive)
